The nature of test [1]: Quantitative High-Throughput drug screen in 47 multiple myeloma cell lines against the NCATS MIPE library collection: Karpas620_DSMZ cell viability assay (AID 1918959). Note: nearly all actives have a fitted effect of over 30% in size. The method in brief:
(§1)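 CellTiter-Glo luminescence (ATP) after 48 h compound exposure, 37C/5% CO2; 500 cells/well; MIPE 4.0 approved/investigational drugs pinned in; DMSO = 100%, media only = 0% viability.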

A short description of test [2]: Quantitative High-Throughput drug screen in 47 multiple myeloma cell lines against the NCATS MIPE library collection: Karpas417_ECACC cell viability assay (AID 1918961). The conditions noted are these: Karpas417 myeloma viability, CellTiter-Glo ATP luminescence, 48 h; viability (% of DMSO): at 45.8 µM (top of the series). An outline of the steps: (§2)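 Myeloma cells (500 per well) were exposed to MIPE 4.0 compounds by pin transfer and incubated 48 hours at 37C, 5% CO2. Viability was read as ATP by CellTiter-Glo luminescence, normalised to DMSO (100%) and media-only (0%) wells.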
Background: Cellular ATP, detected with luciferase, serves as a proxy for viable cell number.

The nature of test [3]: Quantitative High-Throughput drug screen in 47 multiple myeloma cell lines against the NCATS MIPE library collection: JIM3_ECACC cell viability assay (AID 1918963; note: nearly all actives have a fitted effect of over 35% in size). An outline of the steps: as §1
Test [4] is described as follows: Quantitative High-Throughput drug screen in 47 multiple myeloma cell lines against the NCATS MIPE library collection: H1112_PLB cell viability assay (AID 1918967; note: nearly all actives have a fitted effect of over 30% in size). The method in brief: (§3)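 Primary qHTS used for cherry-picking: cells at 500/well, library compounds for 48 h (37C, 5% CO2), luminescent ATP assay.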
Test [5] is described as follows: Quantitative High-Throughput drug screen in 47 multiple myeloma cell lines against the NCATS MIPE library collection: KMS27_JCRB cell viability assay (AID 1918970). Note: nearly all actives have a fitted effect of over 30% in size. The conditions noted are these: KMS27 myeloma cells, CellTiter-Glo ATP viability, 48 h; viability (% of DMSO): at 45.8 µM (top of the series). An outline of the steps: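 Viability inhibition screen, 48 h compound exposure, luminescent ATP read-out.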

The nature of test [6]: Quantitative High-Throughput drug screen in 47 multiple myeloma cell lines against the NCATS MIPE library collection: KMS26_JCRB cell viability assay (AID 1918975). Note: nearly all actives have a fitted effect of over 45% in size. The method in brief:
(§4)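 qHTS of the MIPE 4.0 collection: 500 myeloma cells/well, 48 h drug exposure at 37C in 5% CO2, then CellTiter-Glo for 5 min at room temperature before luminescence reading.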

Test [7] in a line: Quantitative High-Throughput drug screen in 47 multiple myeloma cell lines against the NCATS MIPE library collection: MMM1_PLB cell viability assay (AID 1918976). Note: nearly all actives have a fitted effect of over 35% in size. An outline of the steps:
(§5)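 Myeloma cells (500/well) treated with MIPE 4.0 compounds for 48 h at 37 °C, 5% CO2. Viability read as ATP via CellTiter-Glo luminescence after 5 min at RT; DMSO-only wells = 100%, media-only = 0% viability.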

A short description of test [8]: Quantitative High-Throughput drug screen in 47 multiple myeloma cell lines against the NCATS MIPE library collection: MOLP8_DSMZ cell viability assay (AID 1918977). Note: nearly all actives have a fitted effect of over 45% in size. The method in brief:
as §5

Test [9] can be described thus: Quantitative High-Throughput drug screen in 47 multiple myeloma cell lines against the NCATS MIPE library collection: KHM11_PLB cell viability assay (AID 1918962). Note: nearly all actives have a fitted effect of over 35% in size. An outline of the steps:
as §1

The nature of test [10]: Quantitative High-Throughput drug screen in 47 multiple myeloma cell lines against the NCATS MIPE library collection: JIM1_ECACC cell viability assay (AID 1918964). The method in brief: as §3
Test [11] is described as follows: Quantitative High-Throughput drug screen in 47 multiple myeloma cell lines against the NCATS MIPE library collection: INA6_PLB cell viability assay (AID 1918965; note: nearly all actives have a fitted effect of over 55% in size). The method in brief:
as §2

Test [12] is described as follows: Quantitative High-Throughput drug screen in 47 multiple myeloma cell lines against the NCATS MIPE library collection: JJN3_DSMZ cell viability assay (AID 1918966; note: nearly all actives have a fitted effect of over 50% in size). The method in brief: as §3
Test [13] is described as follows: Quantitative High-Throughput drug screen in 47 multiple myeloma cell lines against the NCATS MIPE library collection: Karpas25_ECACC cell viability assay (AID 1918968; note: nearly all actives have a fitted effect of over 35% in size). An outline of the steps: as §3
Test [14] in a line: Quantitative High-Throughput drug screen in 47 multiple myeloma cell lines against the NCATS MIPE library collection: KMS12BM_JCRB cell viability assay (AID 1918971). Note: nearly all actives have a fitted effect of over 35% in size. The method in brief: as §4
Test [15] can be described thus: Quantitative High-Throughput drug screen in 47 multiple myeloma cell lines against the NCATS MIPE library collection: KMS12PE_JCRB cell viability assay (AID 1918972). Note: nearly all actives have a fitted effect of over 30% in size. The method in brief:
as §2

Test [16] can be described thus: Quantitative High-Throughput drug screen in 47 multiple myeloma cell lines against the NCATS MIPE library collection: KMS20_JCRB cell viability assay (AID 1918973). Note: nearly all actives have a fitted effect of over 45% in size. The method in brief: as §3
Test [17] in a line: Quantitative High-Throughput drug screen in 47 multiple myeloma cell lines against the NCATS MIPE library collection: KMS21BM_JCRB cell viability assay (AID 1918974). The conditions noted are these: ATP luminescence, 48 h; viability: at 45.8 µM (top of the series). An outline of the steps: as §3
Test [18] is described as follows: Quantitative High-Throughput drug screen in 47 multiple myeloma cell lines against the NCATS MIPE library collection: OCIMY1_PLB cell viability assay (AID 1918979). Note: nearly all actives have a fitted effect of over 35% in size. The method in brief:
as §5

Test [19] is described as follows: Quantitative High-Throughput drug screen in 47 multiple myeloma cell lines against the NCATS MIPE library collection: NCIH929_DSMZ cell viability assay (AID 1918978). Note: nearly all actives have a fitted effect of over 35% in size. The method in brief:
as §5

Test [20] can be described thus: Quantitative High-Throughput drug screen in 47 multiple myeloma cell lines against the NCATS MIPE library collection: KMM1_JCRB cell viability assay (AID 1918960). Note: nearly all actives have a fitted effect of over 30% in size. The method in brief:
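Here, 48 h treatment with MIPE 4.0 agents at 37 °C preceded an ATP luminescence read. Plating density was 500 cells per well.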

Records with an inconclusive call do not appear. The source made the active and inactive calls. Calls come from the whole dose curve; as a rule, active = well fitted curve in the direction sought with a large enough effect; inconclusive = small, poorly fitted or top-dose-only effect, or another doubt; inactive = no such curve, though single readings can be large; an effect the other way counts as inactive or inconclusive.
Potency is the fitted concentration of half-maximal effect.

With `OC[C@H]1OC(O)C[C@@H](O)[C@H]1O` (some centres undefined), the Potency entry in test [1], in test [2], in test [3], in test [4], in [5] and in [6] was “inactive” throughout. For the same molecule, the Potency entry in test [7] and in test [8] was “inactive” each time.
For the molecule `NC(=NCCCCCCN=C(N)N=C(N)Nc1ccc(Cl)cc1)N=C(N)Nc1ccc(Cl)cc1`, the Potency in test [1] is 18.7 µM (active); in test [2], 20.9 µM (active); in test [9] it was 5.9 µM (active); in test [3], 8.33 µM (active); in test [10] it was 23.5 µM (active); in test [11] it was 1.66 µM (active). Besides, the Potency in [12] was 3.32 µM (active); in test [4], 2.64 µM (active); in test [13], 2.96 µM (active); in [5], 16.6 µM (active); in [14], 9.35 µM (active); in test [15], 16.6 µM (active). Also, the Potency in test [16] is 3.32 µM (active); in [17] it was 7.43 µM (active); in [6], 16.6 µM (active); in test [7], 20.9 µM (active); in test [8] it was 8.33 µM (active); in test [18], 11.8 µM (active).
For `COc1cc(OC)cc(-c2ccc3ncc4ccc(=O)n(-c5ccc(N6CCNCC6)c(C(F)(F)F)c5)c4c3c2)c1`, the Potency in test [1] is 4.69 µM (active); in test [2], 2.35 µM (active); in test [9], 5.9 µM (active); in test [10], 3.72 µM (active); in test [11], 3.72 µM (active); in test [12], 5.9 µM (active). The Potency in test [4] was 2.09 µM (active); in test [13] it was 2.96 µM (active); in test [5], 1.66 µM (active); in test [14] it was 5.26 µM (active); in test [15], 3.72 µM (active); in [16], 4.18 µM (active). Further, the Potency in [17] is 5.26 µM (active); in [6] it was 5.9 µM (active); in test [7], 7.43 µM (active); in test [8], 4.18 µM (active); in test [19], 3.72 µM (active); in test [18], 14.8 µM (active).
Consider `NC(=O)c1cccc(-c2cccc(OC(=O)NC3CCCCC3)c2)c1`, for which the Potency entry in test [1], in test [20], in test [10], in [14], in test [15] and in test [16] was “inactive” throughout. For the same molecule, the Potency result in test [8], in test [19] and in test [18] was “inactive” throughout.
With `CC(C)c1cc(C(C)C)c(CC(=O)NS(=O)(=O)Oc2c(C(C)C)cccc2C(C)C)c(C(C)C)c1`, the Potency entry in test [1] and in [19] was “inactive” each time. Further, the Potency in test [20] was 4.69 µM (active); in test [3], 7.43 µM (active); in test [14] it was 16.6 µM (active); in test [15], 6.62 µM (active); in test [6], 26.4 µM (active); in test [7] it was 33.2 µM (active). Moreover, the Potency in test [8] and in [18] was 20.9 µM (active) each time.
As for `CC1(C)[C@H](O[C@H]2O[C@H](C(=O)O)[C@@H](O)[C@H](O)[C@H]2O[C@@H]2O[C@H](C(=O)O)[C@@H](O)[C@H](O)[C@H]2O)CC[C@@]2(C)[C@H]1CC[C@]1(C)[C@H]2C(=O)C=C2[C@H]3C[C@@](C)(C(=O)O)CC[C@]3(C)CC[C@]21C`, the Potency entry in test [1], in test [2], in [3], in [4], in test [5] and in [14] was “inactive” in each case. In addition, the Potency entry in test [15], in test [6] and in test [19] was “inactive” in each case.
As for `COc1cc2c(Nc3ccc(Cl)c(Cl)c3F)ncnc2cc1OCC1C[C@@H]2CN(C)C[C@H]2C1`, the Potency was 4.18 µM (active) in [1]; 5.9 µM (active) in test [9]; 4.18 µM (active) in test [3]; 14.8 µM (active) in test [10]; 1.48 µM (active) in test [11]; 1.32 µM (active) in test [12]. Also, the Potency was 2.35 µM (active) in test [4]; 2.35 µM (active) in test [13]; 5.9 µM (active) in [5]; 5.26 µM (active) in test [14]; 1.87 µM (active) in [15]; 1.87 µM (active) in test [16]. For the same molecule, the figures for the Potency in test [6] and in [7] were 2.35 µM (active) and 23.5 µM (active), respectively.
`N#Cc1c(C2CCNCC2)cc(-c2c(O)cccc2OCC2CC2)nc1N`: the Potency in test [1] is 9.35 µM (active); in test [2] it was 2.64 µM (active); in test [9], 11.8 µM (active); in test [3] it was 18.7 µM (active); in test [11], 16.6 µM (active); in test [12] it was 18.7 µM (active). Further, the Potency in [13] was 18.7 µM (active); in test [5] it was 0.418 µM (active); in test [14] it was 14.8 µM (active); in test [15] it was 20.9 µM (active); in test [16] it was 23.5 µM (active); in [17] it was 16.6 µM (active). Besides, the Potency was 18.7 µM (active) in test [6], 18.7 µM (active) in test [7], 14.8 µM (active) in [8] and 20.9 µM (active) in test [19].
Consider `CN(CC(=O)N(Cc1ccc(C2CCCCC2)cc1)c1ccc(C(=O)O)c(O)c1)S(=O)(=O)c1c(F)c(F)c(F)c(F)c1F`, for which the Potency in test [1] is 2.96 µM (active); in test [9] it was 14.8 µM (active); in [3], 9.35 µM (active); in test [10] it was 3.32 µM (active); in test [11] it was 6.62 µM (active); in test [12] it was 18.7 µM (active). In addition, the Potency is 18.7 µM (active) in test [4]; 5.26 µM (active) in test [13]; 3.32 µM (active) in test [5]; 29.6 µM (active) in [14]; 7.43 µM (active) in test [15]; 6.62 µM (active) in [16]. In addition, the Potency in test [6] is 20.9 µM (active); in test [7], 20.9 µM (active); in test [8] it was 18.7 µM (active); in test [18], 33.2 µM (active).
For the molecule `CC(C)NC[C@@H](C(=O)N1CCN(c2ncnc3c2[C@H](C)C[C@H]3O)CC1)c1ccc(Cl)cc1`, the Potency is 4.18 µM (active) in test [1]; 14.8 µM (active) in test [9]; 1.66 µM (active) in test [3]; 4.18 µM (active) in test [11]; 6.62 µM (active) in test [12]; 3.72 µM (active) in test [4]. Moreover, the Potency in [13] was 0.469 µM (active); in test [5], 1.87 µM (active); in test [14], 6.62 µM (active); in test [15], 0.469 µM (active); in [16] it was 0.743 µM (active); in test [6], 1.32 µM (active). For the same molecule, the Potency in test [7] was 0.0264 µM (active); in test [8], 0.296 µM (active); in [19], 0.105 µM (active); in [18], 16.6 µM (active).

The values are drawn from PubChem BioAssay (NCATS).
